Data as given in PubChem BioAssay (Tox21).
“And” between values parts separate entries of the source, which are not always exact repeats. Equal values may be shown once. Results filed as inconclusive are left out. Where a call stands in place of a potency, no number is given. A number with no mark means an inactive call. The source made the active and inactive calls. Unless noted, the call rests on the fitted dose curve.

What follows are compounds tested against Progesterone receptor (Homo sapiens) (UniProt P06401) (assay: qHTS assay to identify small molecule agonists of the progesterone receptor (PR) signaling pathway (AID 1346784; further: nearly all actives have a fitted effect of over 30% in size)). Conditions: PR-UAS-bla HEK293T, beta-lactamase FRET ratio, 16 h; series mostly up to 92.4 µM; activation: at the top concentration.
Chain of Progesterone receptor (Homo sapiens) (P06401 whole entry, looked up): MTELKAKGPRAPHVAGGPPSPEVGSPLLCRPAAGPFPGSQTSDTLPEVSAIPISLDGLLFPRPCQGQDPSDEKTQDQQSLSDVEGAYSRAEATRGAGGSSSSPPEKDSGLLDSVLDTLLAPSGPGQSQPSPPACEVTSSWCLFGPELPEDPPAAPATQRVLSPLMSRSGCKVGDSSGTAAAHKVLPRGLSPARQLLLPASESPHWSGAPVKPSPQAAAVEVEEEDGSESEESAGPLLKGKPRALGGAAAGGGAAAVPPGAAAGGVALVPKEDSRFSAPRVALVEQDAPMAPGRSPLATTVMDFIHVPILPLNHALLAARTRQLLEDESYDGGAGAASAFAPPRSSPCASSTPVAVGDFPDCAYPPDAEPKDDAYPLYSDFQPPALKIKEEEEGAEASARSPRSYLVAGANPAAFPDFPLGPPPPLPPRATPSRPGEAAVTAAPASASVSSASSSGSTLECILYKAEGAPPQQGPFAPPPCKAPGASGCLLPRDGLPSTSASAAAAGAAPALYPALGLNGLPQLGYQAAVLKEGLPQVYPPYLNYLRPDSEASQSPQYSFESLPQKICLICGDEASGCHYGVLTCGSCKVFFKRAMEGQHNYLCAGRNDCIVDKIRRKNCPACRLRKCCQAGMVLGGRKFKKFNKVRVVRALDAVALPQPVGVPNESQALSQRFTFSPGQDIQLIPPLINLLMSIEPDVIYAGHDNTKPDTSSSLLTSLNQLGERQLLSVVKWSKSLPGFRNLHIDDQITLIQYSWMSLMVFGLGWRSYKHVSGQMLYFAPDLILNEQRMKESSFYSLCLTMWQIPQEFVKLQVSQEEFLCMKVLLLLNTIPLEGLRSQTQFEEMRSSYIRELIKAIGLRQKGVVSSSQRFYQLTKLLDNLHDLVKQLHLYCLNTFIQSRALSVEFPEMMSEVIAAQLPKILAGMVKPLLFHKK
How it was run: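 Beta-lactamase reporter read-out: after 16 hr compound treatment at 37C and a further 2 hr at room temperature with LiveBLAzer B/G FRET substrate, fluorescence was measured in PR-UAS-bla HEK 293T cells grown in 2% charcoal-stripped serum.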

Structure (SMILES)	Potency	activation [%]
O=C(O)CCCc1ccc(N(CCCl)CCCl)cc1	inactive	–
NNc1ccccc1	inactive	–
Nc1nc(N)nc(NC2CC2)n1	inactive	–
Sc1ccccc1	inactive	–
CC(C)c1cccc(C(C)C)c1O	inactive	–
COC(C)(C)CCCC(C)C/C=C/C(C)=C/C(=O)OC(C)C (stereo not drawn)	inactive	–
C=CCN=C=S	inactive	–
O=P1(NCCCl)OCCCN1CCCl (stereo not drawn)	inactive	–
CNC(=O)Oc1cccc2ccccc12	inactive	–
Nc1cc(Cl)cc(Cl)c1	inactive	–
Cc1cc(O)ccc1Cl	inactive	–
CCOC(=O)CC(SP(=O)(OC)OC)C(=O)OCC (stereo not drawn)	inactive	–
CC(=O)/C=C/c1ccccc1	inactive	–
Cc1ccc(N)cc1	inactive	–
Cl[C@H]1OCCO[C@@H]1Cl	inactive	–
CCSC(=O)N1CCCCCC1	inactive	–
CN(C)NC(=O)CCC(=O)O	inactive	–
CC[N+](=O)[O-]	inactive	–
Oc1ccc(Cl)cc1	inactive	–
CN1C(=O)CCS(=O)(=O)C1c1ccc(Cl)cc1 (stereo not drawn)	inactive	–
COP(=S)(OC)SCN1C(=O)c2ccccc2C1=O	inactive	–
OCc1ccco1	inactive	–
CCOP(=S)(OCC)Oc1ccc([N+](=O)[O-])cc1	inactive	–
C[C@]12CC[C@H](O)CC1=CC[C@@H]1[C@@H]2CC[C@]2(C)C(=O)CC[C@@H]12	inactive	–
C=CC(=O)OCC(CC)CCCC (stereo not drawn)	–	-0.0244
CCOP(=S)(OCC)Oc1cc(C)nc(C(C)C)n1	inactive	–
c1ccc2c(c1)CCCC2	inactive	–
CC(=O)C1CCOC1=O (stereo not drawn)	inactive	–
CSc1nnc(C(C)(C)C)c(=O)n1N	inactive	–
N#Cc1cccc(C#N)c1	inactive	–

What follows are compounds tested against Progesterone receptor (Homo sapiens) (UniProt P06401) (assay: qHTS assay to identify small molecule antagonists of the progesterone receptor (PR) signaling pathway (AID 1346795; active means well fitted inhibition curve with a large enough effect in the signal ratio in the repeat runs, not every such curve was filed as active; the % refers to the signal ratio; further: potency means the concentration at half of the fitted maximal effect)). Conditions: PR-UAS-bla HEK293T, beta-lactamase FRET ratio, 16 h; series mostly up to 92.4 µM; activity change, negative = inhibition: at the top concentration.
How it was run: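 Read-out is fluorescence from the LiveBLAzer B/G FRET substrate, cleaved by a UAS-controlled beta-lactamase in PR-UAS-bla HEK293T cells after 16 hr exposure to compound plus 1 nM promegestone (final), followed by 2 hr at room temperature.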

Structure (SMILES)	Potency	activity change, negative = inhibition [%]
O=C(O)CCCc1ccc(N(CCCl)CCCl)cc1	inactive	–
NNc1ccccc1	inactive	–
Nc1nc(N)nc(NC2CC2)n1	inactive	–
Sc1ccccc1	inactive	–
CC(C)c1cccc(C(C)C)c1O	inactive	–
COC(C)(C)CCCC(C)C/C=C/C(C)=C/C(=O)OC(C)C (stereo not drawn)	inactive	–
C=CCN=C=S	–	7.1
O=P1(NCCCl)OCCCN1CCCl (stereo not drawn)	inactive	–
CNC(=O)Oc1cccc2ccccc12	27.1 µM (active) and 30.6 µM (active)	–
Nc1cc(Cl)cc(Cl)c1	inactive	–
Cc1cc(O)ccc1Cl	–	-0.838
CCOC(=O)CC(SP(=O)(OC)OC)C(=O)OCC (stereo not drawn)	inactive	–
CC(=O)/C=C/c1ccccc1	inactive	–
Cc1ccc(N)cc1	–	10.5
Cl[C@H]1OCCO[C@@H]1Cl	inactive	–
CCSC(=O)N1CCCCCC1	–	14.8
CN(C)NC(=O)CCC(=O)O	inactive	–
CC[N+](=O)[O-]	–	2.05
Oc1ccc(Cl)cc1	inactive	–
CN1C(=O)CCS(=O)(=O)C1c1ccc(Cl)cc1 (stereo not drawn)	inactive	–
COP(=S)(OC)SCN1C(=O)c2ccccc2C1=O	inactive	–
OCc1ccco1	–	9.22
C=CC(=O)OCC(CC)CCCC (stereo not drawn)	inactive	–
CCOP(=S)(OCC)Oc1cc(C)nc(C(C)C)n1	inactive	–
c1ccc2c(c1)CCCC2	inactive	–
CC(=O)C1CCOC1=O (stereo not drawn)	inactive	–
CSc1nnc(C(C)(C)C)c(=O)n1N	inactive	–
N#Cc1cccc(C#N)c1	inactive	–
